Screens: PubChem BioAssay, several laboratories
Only some compounds are listed: those with a hit (about 2.2% of all), similar ones and a draw of the others.
HDAC3 inhib: HDAC3 deacetylase inhibitors, primary screen, biochemical, fluorescence, cell-free homogeneous; recombinant HDAC3, fluorogenic peptide/trypsin coupled; inhibition, % at 8.3 µM; hit rate 0.15% among 320,000; in the data active = inhibition above about 26%, passing the limit was not always enough; inconclusive = no clear call, values can overlap the other calls
SUMO Mot1 rescue: yeast Mot1-301 growth rescue at high temperature, primary screen, SUMOylation pathway inhibitor project, S. cerevisiae, ATP luminescence, 38.5C; AID 2716, 2010; hit rate 1% among 320,000; S. cerevisiae Mot1-301 growth rescue; percent above DMSO median, 100 means doubled; growth rescue, % at 18.8 µM;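 active = every valid replicate shows activation above 250% relative to neutral control wells; inactive = the rest, any valid replicate at or below 250%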;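 note: OY570 slx delta 5 strain wells were the positive control but not used for scaling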
PHOSPHO1 inh: PubChem AID 1565; recombinant PHOSPHO1, absorbance phosphatase assay; inhibition, % at 13.3 µM; hit rate 1.1% among 290,000; in the data active = inhibition above about 60%
JMJD2C inh: inhibitors of GASC-1 histone demethylase, primary screen, biochemical, fluorescence, DELFIA europium; GST-JMJD2C(1-420) H3K9me3 demethylation; inhibition, % at 2.35 µM; hit rate 0.069% among 330,000; AID 2099, 2009;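 active = more than half of a compound's replicate wells show inhibition beyond 50%, single wells judged on their own value; inconclusive = some, but no more than half, of replicates pass 50% inhibition; inactive = no replicate passes 50% inhibition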;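 note: signal counts dimethyl H3K9 product captured on neutravidin plate; 0% = median of DMSO wells and 100% = 0.3 times that DMSO median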
Target sequence (Q9H3R0 1-420 limits assumed): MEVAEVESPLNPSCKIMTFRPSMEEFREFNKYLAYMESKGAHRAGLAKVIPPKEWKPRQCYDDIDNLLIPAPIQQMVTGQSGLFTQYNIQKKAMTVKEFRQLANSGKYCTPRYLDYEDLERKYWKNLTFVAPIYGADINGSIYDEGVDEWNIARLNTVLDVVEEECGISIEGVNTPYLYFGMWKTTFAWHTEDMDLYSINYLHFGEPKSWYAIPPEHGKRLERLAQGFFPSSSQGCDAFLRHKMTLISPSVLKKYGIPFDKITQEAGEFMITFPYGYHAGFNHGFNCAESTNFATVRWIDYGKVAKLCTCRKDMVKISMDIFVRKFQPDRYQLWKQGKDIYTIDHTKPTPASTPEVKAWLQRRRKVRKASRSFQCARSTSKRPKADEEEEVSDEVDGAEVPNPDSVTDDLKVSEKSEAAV
PvdQ acylase: P. aeruginosa PvdQ acylase inhibitors, primary screen, biochemical, fluorescence, plate reader and imaging, single point; PvdQ acylase [Pseudomonas aeruginosa LESB58]; purified PvdQ acylase; inhibition, % at 10 µM; hit rate 0.063% among 340,000; AID 488965, 2010; in the data active = inhibition above about 30%, passing the limit was not always enough; inconclusive = no clear call, values can overlap the other calls;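 note: 0% = vehicle neutral wells and 100% = reference inhibitor wells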
p-CIP stab down: p/CIP-EGFP fusion destabilizers, primary screen, fluorescence, F442A cells | decrease of EGFP signal, % at 10 µM | AID 1984, 2009 | Q05BA5 | 16 h | hit rate 0.01% among 290,000;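 active = EGFP signal decrease of at least 30% at 10 µM or well 3 SD below plate mean, unless failing retest; inactive = the rest, including hits failing retest or dose response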
An asterisk follows results filed as active; ? = inconclusive; . = no result shown.

SMILES	HDAC3 inhib	SUMO Mot1 rescue	PHOSPHO1 inh	JMJD2C inh	PvdQ acylase	p-CIP stab down
COc1ccccc1N1C(=O)CC(Sc2nccc(C)n2)C1=O (centres undefined)	-9	-18	-48	-5	-6	1
Cc1ccccc1[C@]1(C)ON(c2ccccc2C(F)(F)F)C1=O	1	62	.	-5	.	.
CC(C)(C)C(=O)/C(=C\c1ccc([N+](=O)[O-])cc1)n1cncn1	11	330*	-14	-2	.	8
C[C@@H](NC(=O)c1nc[nH]c1C(=O)N[C@@H](CCCCNC(=O)OC(C)(C)C)C(=O)OC(C)(C)C)c1ccccc1	34*	140	1	7	-12	-19
CCC(C)c1ccccc1NC(=S)NC(=O)c1ccco1 (centres undefined)	8	-14	18	0	-17	-2
CC(C)Sc1nc(SCC(=O)O)c2c3c(sc2n1)COC(C)(C)C3	1	69	84*	-7	-8	2
CCOC(=O)C1CCN(C(=O)CCc2ccc(S(=O)(=O)NC(C)C)cc2)CC1	3	-2	-8	2	7	3
CCn1c(=O)c(C(=O)NCCc2ccc(Cl)cc2)c(O)c2ccccc21	3	36	-26	60*	-4	-16
COc1ccc(S(=O)(=O)Nc2ccc3c(c2)C(=O)N([C@H](C)CO)C[C@H](C)[C@H](CN(C)Cc2ccc(C(=O)O)cc2)O3)cc1	-1	4	.	51*	-9	.
CCCN(CCC)C(=O)Cn1c(=O)n(CCCCC(=O)NCc2ccco2)c(=O)c2ccccc21	-2	294*	3	0	-6	-3
Cc1cc(C)cc(-n2c(C)cc(/C=N/NC(=O)c3ccncc3)c2C)c1	2	154	44	-28	4	-10
Cn1cccc1C(=O)OCC(=O)Nc1ccc2c(c1)OCCO2	-1	-6	.	1	-9	.
CCOC(=O)N1CCN(C(=O)c2ccccc2CCc2ccccc2)CC1	4	-9	10	7	-15	1
Cc1ccc(C)c(NC(=O)CCN2CCCC(C)C2)c1 (centres undefined)	-10	30	36	-6	-10	3
O=C1CSc2ccc(C(=O)Nc3cccc(S(=O)(=O)Nc4ccc(Br)cc4)c3)cc2N1	2	-17	12	12	-8	-7
COCCn1nnnc1C(c1cc2cc(C)ccc2[nH]c1=O)N1CCCCCC1 (centres undefined)	-1	9	92*	-1	7	10
O=C(COc1cccnc1[N+](=O)[O-])Nc1cccc(S(=O)(=O)N2CCOCC2)c1	-9	2	36	1	-1	12
Fc1ccc(COc2ccccc2CNCc2ccncc2)cc1	7	15	6	2	-5	-6
CCn1nc(C)cc1-c1n[nH]c(=S)n1N	2	123	102*	3	-28	-4
FC(F)(F)c1ccc(-c2n[nH]c(=S)o2)nc1	5	-9	-10	-10	-2	13
CCOc1cccc(C(=O)Nc2nnc(-c3ccco3)s2)c1	-5	-11	76*	0	-13	10
Cc1cc(C(F)(F)F)nn1CC(=O)NNC(=S)NCC(C)C	3	47	45	-2	-13	-5
COc1ccc(CN2CCC(=O)N([C@H](CO)CC(C)C)CC2)cc1	-4	-4	-52	5	-4	-11
CCOC(=O)C1=C(CSc2nc(-c3ccncc3)ccc2C#N)OC(N)=C(C#N)C1c1ccc(OC)cc1 (centres undefined)	15	-12	14	3	-9	-44
O=C1C=CC(=O)N1c1cccc(-c2ccccc2)c1	-1	63	78*	29	-8	-39
SMILES	HDAC3 inhib	SUMO Mot1 rescue	PHOSPHO1 inh	JMJD2C inh	PvdQ acylase	p-CIP stab down
FC(F)(F)c1nc2ccccc2n2c(-c3c(Cl)cccc3Cl)nnc12	-1	1	24	6	-16	-1
CCN(C(=O)COC(=O)CCc1ccccc1OC)c1c(N)n(Cc2ccccc2)c(=O)[nH]c1=O	-1	1	.	-7	4	.
C#CC(=O)N(c1ccc(OC)c(OC)c1)C(C(=O)NC1CCCC1)c1cccs1 (centres undefined)	0	33	10	-11	1	-12
COC(=O)c1cc(=O)nc2sc(-c3ccc(F)cc3)nn12	7	-20	95*	-6	-1	-12
Cc1sc(NC(=O)CSc2nc(N)cc(N)n2)c(C#N)c1C	-3	319*	25	-3	-11	4
CCCCn1c2c(c(=N)c3c1CCC3)CCC2	-6	-9	95*	12	0	-10
O=C(CC(SCc1ccco1)c1ccc(O)cc1)c1cccs1 (centres undefined)	9	600*	23	10	-6	2
CCCCNC(=O)CCCCn1c(=S)[nH]c2c([nH]c3ccc(OC)cc32)c1=O	2	.	-42	-16	-15	11
O=C(NCc1ccccc1)C1CCCN(S(=O)(=O)c2cccc3nsnc23)C1 (centres undefined)	6	31	31	25	-5	0
C=CCC[C@@H](Cc1ccc(F)cc1)C(=O)OC[C@@H](NC(=O)[C@@H](CC=C)CC(=O)N(CCO)Cc1ccccc1)c1ccccc1	38*	0	.	4	-13	.
O=C1CC(c2ccc3c(c2)OCO3)Sc2nc3ccccc3n21 (centres undefined)	-1	-24	97*	.	16	6
O=C(CSc1nn(-c2ccc(F)cc2)c(=S)s1)NC(=O)NCc1ccco1	0	1	83*	9	4	-16
COC(=O)c1cc(NS(=O)(=O)c2ccc(C(C)C)cc2)ccc1N1CCOCC1	-3	314*	32	3	-10	-8
Cc1ccccc1-c1cc(C(=O)O)n(CC2CC(c3cccnc3)=NO2)n1 (centres undefined)	-2	1	.	3	-17	.
CCOC(=O)c1ccc2c(c1)nc(SCC(=O)N1CCCCC1)n2CC	0	293*	49	-6	1	-3
CC(OC(=O)C1CCCC1)C(=O)Nc1ncc(Cl)cc1Cl (centres undefined)	-10	14	.	7	0	.
CCCCCC(=O)NNC1CC(=O)N(c2ccccc2)C1=O (centres undefined)	-1	1	-1	-4	.	0
Cc1ccccc1C(=O)NCC(c1ccco1)N1CCc2ccccc2C1 (centres undefined)	-5	-5	.	-12	-17	.
CCC(C)NS(=O)(=O)c1ccc(OC)c(Cl)c1Cl (centres undefined)	-4	80	14	15	35*	-8
Cn1nnnc1SCC(=O)Nc1ccc(Cl)cc1Cl	.	.	6	.	.	-3
COC(=O)c1ccc(OC(=O)c2ccccn2)cc1	46*	0	-60	0	8	-4
CCCN1CCN(CCCNC(=O)C2CCN(c3nnc(-n4c(C)ccc4C)s3)CC2)CC1	-2	-20	65*	0	-5	8
